One may read the viability as a read-out of living cells in per cent, often relative to untreated cells.

Structures are written as SMILES. Values without a mark were called inactive. Calls of active or inactive are those of the source.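 The calls were made as follows, unless noted: active = viability loss from added drug above about 55%, and viability with drug at most 40%, in both replicates (limit read from the data, passing the limit was not always enough); inconclusive = both conditions met in only one replicate; inactive = neither replicate meets both conditions.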

For 36 compounds, viability and differential viability (reversal) results are on record in PubChem BioAssay.

One experiment is described as follows: growth inhibitors of H69AR lung tumor, primary screen, human, duplicate replicates (AID 580;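 active = viability at or under a set limit in both replicates, limit being median viability minus 3 SD, cut at about 48% in these data, passing the limit was not always enough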;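 also: 100% = mean luminescence of untreated wells and 0% = no signal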). The note with it: H69AR lung tumor cells viability, ATP luminescence, 72 h; at 10 µM; active compounds read low.
Take `Cn1c(=O)oc2cc(S(=O)(=O)N3CCN(c4ccccn4)CC3)ccc21`: the viability is 73.8%. On the same count and under the same terms, then `Cc1cccc(N(CC(=O)N2CCCC2)S(=O)(=O)c2ccccc2)c1C`, with 88.5%; and `CC(Sc1n[nH]c(=O)[nH]c1=O)C(=O)OCc1ccccc1` (stereo not drawn), with 99.9%; and `O=C(Nc1ccncc1)c1cc2ccccc2o1`, with 105%.

As for `CCOc1ccccc1NC(=O)C1CCCN(S(=O)(=O)c2cccc3cccnc23)C1` (stereo not drawn), the viability was 78.1%. The same measure, in the same setting: then `CC(C)C(CO)NC(=O)CC(=O)NC(CO)C(C)C` (stereo not drawn), with 103%; and `C(=N\n1cnnc1)/c1cccc(OCCOc2ccccc2)c1`, with 94.6%. Still for that read-out and setting: for `Cc1ccc(C)c(N2CCN(CCCNC(=O)Cn3cc4c(n3)CCC(C)C4)CC2)c1` (stereo not drawn) the value was 26.6% (active); for `CCOC(=O)c1ccc(N=c2sc(C(=O)OC)cc(=O)n2Cc2ccco2)cc1`, 1.51% (active); for `Cc1ccccc1-c1nc(CN2CCC(C(=O)NC3CCN(Cc4ccccc4)CC3)CC2)c(C)o1`, 86.3%.

In the case of `CC(=O)n1cc(-c2ccncc2)c2ccccc21`, the viability was 85.3%.

On to `C/C=C/CSc1nc2c(c(=O)[nH]c(=O)n2C)n1Cc1ccc(C)cc1`, for which the viability was 35.5% (active). With `O=C(NCCN1C(=O)C2C3C=CC(C3)C2C1=O)Nc1ccccn1` (stereo not drawn), the viability was 95.8%.

For the compound `CC1CCCCN1S(=O)(=O)c1ccc(NC(=O)c2cccs2)cc1` (stereo not drawn), the viability is 85.5%. Consider `CCOC(=O)N1CCN(C(=O)CN(C2CCCCC2)S(=O)(=O)c2ccc(F)cc2)CC1`, for which the viability is 97.7%. On the same count and under the same terms, then `Cc1cc(=O)oc2c1ccc1oc(/C(=N/O)c3ccccc3)c(C)c12`, with 74.5%; and `Cc1cc(/C=N/n2cnnc2)c(C)n1-c1cccc(Cl)c1`, with 86.4%.

Another experiment in a line: reversal of MRP1-mediated doxorubicin resistance, pilot screen, H69AR cells, doxorubicin co-treatment (AID 601). Conditions: H69AR cells + 2 uM doxorubicin, CellTiter-Glo, 72 h; at 10 µM; active compounds read high. On the technique in general: Cellular ATP, detected with luciferase, serves as a proxy for viable cell number.
With `CN(C)c1ccc(NC(=O)Cn2cc3c(n2)CCCC3)cc1`, the differential viability (reversal) was -10.1%. The same measure, in the same setting: for `CCOC(=O)c1cc(NC(=O)SCC(=O)O)c(C)nc1C` the value was 2.72%; for `Cc1nc2ccccc2c2oc(C(=O)NCC3COc4ccccc4O3)cc12` (stereo not drawn), 0.085%. On the same count and under the same terms, then `O=C(CS(=O)(=O)c1cn(Cc2ccc(F)cc2)c2ccccc12)N1CCCCC1`, with 11.9%. Still for that read-out and setting: for `Cc1ccc(C2c3c(oc4ccccc4c3=O)C(=O)N2c2nnc(C(C)C)s2)o1` (stereo not drawn) the value was -3.47%; for `Cc1cc(C)c2c(=O)n(CC(=O)NCCCN3CCN(c4ccccc4F)CC3)sc2n1`, 2.02%; for `COc1ccccc1S(=O)(=O)Cc1ccc(C(=O)NCCN2CCCCCC2)o1`, 11.8%.

On to `COc1ccc(C2C(C(=O)Nc3cccnc3)=C(C)Nc3nc(-c4cccs4)nn32)cc1OC` (stereo not drawn), for which the differential viability (reversal) is 12.1%. Consider `Cc1cc(=O)oc2cc(OCC#N)ccc12`, for which the differential viability (reversal) is 6.12%. Still for that read-out and setting: then `CC1=C(C(N)=O)C(c2ccccn2)n2nc(SCc3ccccc3)nc2N1` (stereo not drawn), with -2.02%; and `OC1(c2cccc(C(F)(F)F)c2)CCN(c2ccc(-c3ccccc3)nn2)CC1`, with -2.92%; and `CCOC(=O)CSC1=C(C#N)C(c2ccc(C)o2)CC(=O)N1` (stereo not drawn), with -21.3%.

Take `O=C(Nc1nc2c(s1)CCCC2)C1COc2ccccc2O1` (stereo not drawn): the differential viability (reversal) is -10.7%. `Cc1ccccc1Cn1nc(C)c(NC(=O)c2noc3c2CCc2ccccc2-3)c1C`: the differential viability (reversal) is 14%. The same measure, in the same setting: then `O=C(C1CC1)N1CCc2cc(Br)cc(S(=O)(=O)N3CCOCC3)c21`, with 10.4%; and `C/C=C/COC(=O)c1[nH]c2c(c1C)C(=O)CC(c1ccco1)C2` (stereo not drawn), with -15.9%; and `Cc1ccc2nc(NC(=O)Cn3cc4c(n3)CCCCC4)sc2c1`, with -3.56%.

Take `Cn1c(=O)oc2cc(S(=O)(=O)N3CCN(c4ccccn4)CC3)ccc21`: the differential viability (reversal) is 0.275%. Take `Cc1cccc(N(CC(=O)N2CCCC2)S(=O)(=O)c2ccccc2)c1C`: the differential viability (reversal) was -0.32%. The same measure, in the same setting: for `CC(Sc1n[nH]c(=O)[nH]c1=O)C(=O)OCc1ccccc1` (stereo not drawn) the value was 11.6%; for `O=C(Nc1ccncc1)c1cc2ccccc2o1`, 13.8%; for `CCOc1ccccc1NC(=O)C1CCCN(S(=O)(=O)c2cccc3cccnc23)C1` (stereo not drawn), -11.7%. Still for that read-out and setting: for `O=C(Nc1nc(-c2ccncc2)cs1)C1COc2ccccc2O1` (stereo not drawn) the value was 4.21%; for `CC(C)C(CO)NC(=O)CC(=O)NC(CO)C(C)C` (stereo not drawn), 21.4%.

On to `C(=N\n1cnnc1)/c1cccc(OCCOc2ccccc2)c1`, for which the differential viability (reversal) was 4.15%. Still for that read-out and setting: then `C/C=C/COC(=O)c1[nH]c2c(c1C)C(=O)CC(c1ccc(N(C)C)cc1)C2` (stereo not drawn), with -30.1%.
